Results as given in PubChem BioAssay (NCATS).
Records with an inconclusive call do not appear. The source made the active and inactive calls. Calls come from the whole dose curve; as a rule, active = well fitted inhibition curve with a large enough effect; inconclusive = small, poorly fitted or top-dose-only effect; inactive = flat fitted curve, though single readings scatter.

test system: not listed separately; assay: Drug repurposing screens with cells derived from glioblastoma tumor samples (AID 1345199); settings: GBM patient neurospheres viability, ATP luminescence, 48 h; tumour line A; note: nearly all actives have a fitted effect of over 40% in size
Method in brief: (§1)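 Four patient lines of CD133+ GBM neurospheres were screened at several concentrations; hits were retested in those lines plus three slower-growing GBM lines, using 48-hour treatment and ATP-based viability.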
% is set by controls: 0 for no effect and ±100 for the full control effect; potency is the fitted concentration of half-maximal effect.

Structure (SMILES)	Potency
Cc1c(C)n(Cc2ccccc2)c2ccc(C(=O)OCCN(C)C)cc12	11.2 µM (active)
CCN(CC)CCOC(=O)C(c1ccccc1)C1CCCCC1 (stereo not drawn)	20 µM (active)
O=C(CCCN1CCC(O)(c2ccc(Br)cc2)CC1)c1ccc(F)cc1	3.55 µM (active)
CCCCOc1ccc(C(=O)CCN2CCCCC2)cc1	4.47 µM (active)
Clc1ccc2c(c1)CCc1cccnc1C2=C1CCNCC1	5.01 µM (active)
COc1ccc(/C=C/C(=O)c2ccc(OC)cc2OC)cc1	35.5 µM (active)
O=C(COc1ccc(Cl)cc1)N1CCN(Cc2ccc3c(c2)OCO3)CC1	20 µM (active)
c1ccc(CNCCNCc2ccccc2)cc1	22.4 µM (active)
CCN(CCCc1ccccc1)CCCc1ccccc1	5.01 µM (active)
CN(C)CC/C=C1\c2ccccc2Sc2ccc(Cl)cc21	6.31 µM (active)
CN1CCN(CCCN2c3ccccc3Sc3ccc(S(=O)(=O)N(C)C)cc32)CC1	7.94 µM (active)
CC(=O)c1ccc2c(c1)N(CCCN1CCC(CCO)CC1)c1ccccc1S2	11.2 µM (active)
CN(C(=O)CN(CCO)CC(=O)N(C)C(C)(C)Cc1ccccc1)C(C)(C)Cc1ccccc1	10 µM (active)

same assay, conditions: GBM patient neurospheres viability, ATP luminescence, 48 h; tumour line D

Structure (SMILES)	Potency
Cc1c(C)n(Cc2ccccc2)c2ccc(C(=O)OCCN(C)C)cc12	10 µM (active)
O=C(CCCN1CCC(O)(c2ccc(Br)cc2)CC1)c1ccc(F)cc1	8.91 µM (active)
Clc1ccc2c(c1)CCc1cccnc1C2=C1CCNCC1	20 µM (active)
COc1ccc(/C=C/C(=O)c2ccc(OC)cc2OC)cc1	12.6 µM (active)
CN(C)CC/C=C1\c2ccccc2Sc2ccc(Cl)cc21	11.2 µM (active)

test system: astro; assay: as above; settings: viability, ATP luminescence, 48 h; series mostly up to 45.9 µM; activity, negative = cell killing: at the top concentration
Method in brief: as §1

Structure (SMILES)	Potency	activity, negative = cell killing
CCCCCCCCCCOCC(O)CN (stereo not drawn)	28.2 µM (active)	–
O=C1OCCN1/N=C/c1ccc([N+](=O)[O-])o1	–	-9.68% (inactive)
CCN(CC)CCOC(=O)C(c1ccccc1)C1CCCCC1 (stereo not drawn)	–	-13.2% (inactive)
O=C(CCCN1CCC(O)(c2ccc(Br)cc2)CC1)c1ccc(F)cc1	–	-13.8% [at 21.2 µM] (inactive)
CC(O)(P(=O)(O)O)P(=O)(O)O	–	-3.72% (inactive)
Oc1ccc(Cl)cc1Sc1cc(Cl)ccc1O	7.94 µM (active)	–
C[C@H]1C[C@H]2[C@@H]3CCC4=CC(=O)C=C[C@]4(C)[C@@]3(Cl)[C@@H](O)C[C@]2(C)[C@@]1(O)C(=O)CO	–	-7.63% (inactive)
O=C(COc1ccc(Cl)cc1)N1CCN(Cc2ccc3c(c2)OCO3)CC1	–	-19.6% (inactive)
Cc1cccc(C)c1NC(=O)CN1CCN(CCCC(c2ccc(F)cc2)c2ccc(F)cc2)CC1	–	-22.7% [at 21.2 µM] (inactive)
C[C@]12CCC(=O)C=C1[C@@H]1C[C@@H]1[C@H]1[C@@H]3[C@@H]4C[C@@H]4[C@@]4(CCC(=O)O4)[C@@]3(C)CC[C@@H]12	–	-16.5% (inactive)
COc1cc2c(cc1OC)C(C(C(=O)N(CCc1ccc(OC)c(OC)c1OC)CCc1ccc(OC)c(OC)c1OC)c1ccccc1)=NCC2 (stereo not drawn)	–	-21.3% (inactive)
CCN(CC)CCOc1ccc(C(O)(Cc2ccc(Cl)cc2)c2ccc(C)cc2)cc1 (stereo not drawn)	22.4 µM (active)	–
c1ccc(CNCCNCc2ccccc2)cc1	–	-18.2% (inactive)
C=C1C[C@H]2[C@@H]3C=C(C)C4=CC(=O)CC[C@]4(C)[C@H]3CC[C@]2(C)[C@@]1(OC(C)=O)C(C)=O	–	-14.5% (inactive)
CCN(CCCc1ccccc1)CCCc1ccccc1	–	-29.2% [at 21.2 µM] (inactive)
CN(C)CC/C=C1\c2ccccc2Sc2ccc(Cl)cc21	22.4 µM (active)	–
CN1CCC(=C2c3ccccc3Sc3ccccc32)CC1	11.2 µM (active)	–
CN1CCN(CCCN2c3ccccc3Sc3ccc(S(=O)(=O)N(C)C)cc32)CC1	–	-14.7% [at 21.2 µM] (inactive)
CN(C(=O)CN(CCO)CC(=O)N(C)C(C)(C)Cc1ccccc1)C(C)(C)Cc1ccccc1	–	-18.9% [at 21.2 µM] (inactive)
CC(C)=CCC1C(=O)N(c2ccccc2)N(c2ccccc2)C1=O	–	-16.3% (inactive)
